Compound activity from PubChem.
JMJD2A Tudor inh – blocks the human JMJD2A Tudor domain. AlphaScreen JMJD2A-Tudor / H3K4me3 peptide binding. 390,000 tested, 4.4% active. O75164. Potency, µM (titrated, usually from 114 µM), without a hit: top-dose activity change, negative = inhibition, most hits filed as inhibitors; note: potency is the fitted concentration of half-maximal effect; % is set by controls: 0 for no effect and ±100 for the full control effect; nearly all actives have a fitted effect of over 50% in size
BAZ2B inh – inhibitors of human BAZ2B bromodomain; Potency, µM (series often up to 114 µM), for the others: at the top dose activity change, negative = inhibition, usual class: inhibitors; AlphaScreen BAZ2B-H3K14Ac peptide displacement; 360,000 tested, 4.4% active; note: potency is the fitted concentration of half-maximal effect; % is set by controls: 0 for no effect and ±100 for the full control effect; nearly all actives have a fitted effect of over 60% in size
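Compounds, titrated to a top concentration of 110 uM, were incubated 30 min at room temperature with preformed BAZ2B/acetyl-K14 H3 peptide complex (50 nM each). Proximity signal was measured by AlphaScreen after 20 min with beads.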
PLK1 PBD block – blocks phosphopeptide binding to human PLK1 polo-box domain; 360,000 tested, 2.8% active; P53350; Plk1 PBD binding of FITC phosphopeptide, fluorescence polarization; AID 720504; Potency, µM, inactives show max response, negative = inhibition, most hits filed as inhibitors; note: potency is the fitted concentration of half-maximal effect; series mostly up to about 57 µM; % is set by controls: 0 for no effect and ±100 for the full control effect; nearly all actives have a fitted effect of over 65% in size
Target sequence (P53350 whole entry, looked up, the tested form may be a part): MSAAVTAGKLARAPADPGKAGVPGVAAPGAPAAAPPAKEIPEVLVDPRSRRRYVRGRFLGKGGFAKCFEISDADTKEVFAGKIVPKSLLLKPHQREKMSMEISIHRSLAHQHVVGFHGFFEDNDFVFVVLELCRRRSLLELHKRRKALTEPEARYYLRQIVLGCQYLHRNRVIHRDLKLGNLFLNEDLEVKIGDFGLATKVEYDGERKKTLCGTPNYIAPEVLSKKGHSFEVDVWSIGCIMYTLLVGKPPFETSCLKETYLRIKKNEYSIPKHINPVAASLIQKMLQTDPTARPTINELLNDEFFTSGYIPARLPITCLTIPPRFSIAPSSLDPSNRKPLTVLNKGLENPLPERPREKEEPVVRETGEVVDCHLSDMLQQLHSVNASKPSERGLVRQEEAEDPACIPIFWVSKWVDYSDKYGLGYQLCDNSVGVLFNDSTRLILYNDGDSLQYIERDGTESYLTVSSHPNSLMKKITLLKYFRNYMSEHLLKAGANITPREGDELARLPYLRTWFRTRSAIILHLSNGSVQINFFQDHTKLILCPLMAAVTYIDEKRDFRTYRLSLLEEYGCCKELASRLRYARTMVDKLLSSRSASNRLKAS
PI5P4K alpha inh – blocks human PI5P4K alpha kinase activity; P48426; PI5P4Kalpha enzyme, ADP-Glo luminescence, 60 min; stronger effect = lower value; max response, %; 330,000 tested, 1.2% active; AID 652105; active = max response of -50% or lower; inconclusive = between -30% and -50%; inactive = -30% or higher; note: value at the top dose of about 77 µM; % is set by controls: 0 for no effect and ±100 for the full control effect
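Reactions run in 0.038 M HEPES pH 7.4, 0.28 mM EGTA, 0.1% CHAPS and 5% DMSO, with PI5P4Kalpha, substrate, compound and 5 microM ATP final, one hour at room temperature. Readout is ADP-Glo luminescence.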
HP1b binding inh – HP1-beta chromodomain-methylated histone interaction inhibition | 390,000 tested, 0.56% active | Potency, µM (titrated, usually from 114 µM), for the others: top-dose activity change, negative = inhibition, most hits filed as inhibitors | P83916 | AlphaScreen HP1-beta / biotin-H3K9me3 peptide binding; note: potency is the fitted concentration of half-maximal effect; nearly all actives have a fitted effect of over 70% in size
Target sequence (P83916 whole entry, looked up): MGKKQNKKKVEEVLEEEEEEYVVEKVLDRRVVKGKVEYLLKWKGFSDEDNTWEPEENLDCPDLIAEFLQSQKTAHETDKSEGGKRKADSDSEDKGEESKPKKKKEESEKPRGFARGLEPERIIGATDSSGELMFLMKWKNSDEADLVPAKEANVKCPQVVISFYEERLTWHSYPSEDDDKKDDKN
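Compound inhibition of the preformed complex between 50 nM HP1-beta and 50 nM biotinylated H3K9me3 peptide was read by AlphaScreen. Buffer was PBS pH 7.4 with 0.01% Tween-20. Incubations ran 30 min at room temperature, with 10 ug/mL donor/acceptor beads.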
GCN5L2 inh – inhibitors of human GCN5L2 histone acetyltransferase; Q92830; GCN5L2 HAT assay, ThioGlo1 CoA-SH fluorescence; Potency, µM (titrated, usually from 58.9 µM), inactives show top-dose activity change, negative = inhibition, usual class: inhibitors; 390,000 tested, 0.21% active; AID 504327; note: potency is the fitted concentration of half-maximal effect; % is set by controls: 0 for no effect and ±100 for the full control effect
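GCN5L2 (20 nM) in 50mM HEPES pH 7.5, 0.1mM EDTA, 0.01% Tween-20 preincubated 15 min with compounds at room temperature. Reaction started with H3(1-25) 75uM, acetyl-CoA 70uM, ThioGlo1 50uM; CoA-thiol fluorescence (Ex340/Em540) read at 0 and 20 min.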
Numbers without * were called inactive; ? = inconclusive; · = no result shown; [ ] = dose if it differs, or a comment. Most compounds without a hit are left out; they make up all but 7% or so of the library. Unless noted, calls come from the whole dose curve; as a rule, active = well fitted curve in the direction sought with a large enough effect; inconclusive = small, poorly fitted or top-dose-only effect, or another doubt; inactive = no such curve, though single readings can be large; an effect the other way counts as inactive or inconclusive.

SMILES | JMJD2A Tudor inh | BAZ2B inh | PLK1 PBD block | PI5P4K alpha inh | HP1b binding inh | GCN5L2 inh
O=C1N=C(N2CCOCC2)S/C1=C1\C(=O)N(Cc2ccccc2)c2ccccc21 | -15.3% | 21.2% | -9.4% | -1.8 | 26.8% | 0.6%
OCCCCNCc1ccc(OCc2ccc(Cl)cc2)cc1 | -3.1% | -0.6% | -8.1% | · | 12.0% | 3.5%
O=[N+]([O-])c1cccc(/C=N/n2c(-c3cccnc3)n[nH]c2=S)c1 | 3.98µM* | -36.9% | -21.0% | -24.5 | ? | -1.9%
CN(Cc1cccs1)C(=O)/C=C/c1ccccc1[N+](=O)[O-] | -4.5% | -3.7% | 0.1% | 0.4 | 12.7% | 0.9%
Cc1ccc(OCC(=O)N/N=C/c2cccc3cccnc23)cc1 | 56.2µM* | 31.6µM* | -19.5% | -4.2 | 16.3% | -7.3%
COc1ccccc1CNC(=O)C1(C)CCN1Cc1ccc(OC(F)(F)F)cc1 (centres undefined) | · | · | 3.9% | 18.0 | · | ·
CCc1ccc(CNC(=O)CN2C(=O)c3cccnc3Oc3ccc(C)cc32)cc1 | -6.9% | 1.4% | · | · | 16.1% | -11.1%
C[N+](C)(C)c1ccc(/C=N/Nc2nc(Cl)c(C#N)c(Cl)c2Cl)cc1 | 31.6µM* | 50.1µM* | 19.7% | -10.5 | 9.0% | 3.8%
CCCN1C(=O)/C(=C/c2ccc(N3CCCC3)c(C)c2)NC1=S | 35.5µM* | 35.5µM* | 43.4% | 1.2 | ? | -24.0%
C=CCn1c(Cc2csc(N)n2)nnc1SCC(=O)Nc1ccc(C(=O)OCC)cc1 | 79.4µM* | 22.4µM* | -2.6% | · | 32.7% | -17.1%
COc1cccc(C(=O)c2cn(CC(=O)NCc3ccccc3)c3nc(C)ccc3c2=O)c1 | ? | 8.3% | · | · | 60.5% | -23.6%
Cc1cc(C=O)c(C)n1-c1sc2c(c1C(=O)O)CCCC2 | -10.7% | -6.1% | -8.8% | 1.0 | 27.5% | -1.5%
CC(C)NS(=O)(=O)c1ccc(CCC(=O)N2CCCCC2)cc1 | -7.6% | -9.8% | -7.4% | -1.9 | 3.0% | -6.7%
COc1ccc(/C=N/NC(=O)CN2CCCc3ccccc32)c(OC)c1 | 50.1µM* | 50.1µM* | -9.5% | 2.9 | ? | 1.6%
COc1ccc(C/C(C)=N/NC(=S)Nc2ccc(C(C)C)cc2)cc1 | 7.94µM* | -36.0% | -14.1% | -6.7 | 22.2% | -0.6%
O=C(O)c1ccc2c(c1)-c1cc(C(=O)O)ccc1S2(=O)=O | -14.8% | -38.6% | -7.8% | -73.5* | 26.3% | 0.4%
Oc1ccccc1N=N/C(=N/Nc1ccccc1O)c1ccccc1 | -34.8% | ? | -15.4% | ? | -1.9% | -0.3%
CC1=C(C)CC(C(=O)Nc2ccc(C(=O)N3CCOCC3)cc2)C(C(=O)O)C1 (centres undefined) | -37.5% | -8.1% | 21.2µM* | -9.3 | -11.6% | -1.4%
Oc1ccc(Cl)cc1C1=NNC(c2cccs2)C1 (centres undefined) | -33.1%[11.4 µM] | -37.9% | 15µM* | -8.8 | -11.2% | ?
CC(=O)c1cc(-c2ccccc2)n(CC(=O)NC(C)(C)C)c1C | -19.3% | 50.1µM* | -11.7% | 13.4 | 9.5% | 0.5%
Oc1ccc(/C(Cc2ccccn2)=N\Nc2ccccc2)c(O)c1 | ? | 31.6µM* | -4.0% | 29.2 | -28.5% | -13.8%
O=C(CN1C(=O)c2ccccc2Sc2ncccc21)Nc1cccc(C(F)(F)F)c1 | -18.7% | -16.5% | · | · | 1.6% | -2.0%
O=C(COC(=O)c1cccc(S(=O)(=O)N2CCc3ccccc3C2)c1)NCc1ccco1 | 4.1% | 50.1µM* | -7.9% | -9.6 | 26.5% | ?
Cc1cc2c(s1)c1cnn(Cc3ccc(C(=O)O)cc3)c(=O)c1n2C | -5.5% | · | · | · | · | ·
Cc1[nH]n2cnnc2c(=O)c1Br | -25.3% | ? | -1.6% | -51.2* | 24.6% | ?
SMILES | JMJD2A Tudor inh | BAZ2B inh | PLK1 PBD block | PI5P4K alpha inh | HP1b binding inh | GCN5L2 inh
COc1ccccc1NC(=O)CC(NCc1ccccc1)C(=O)O (centres undefined) | 11.2µM* | ? | -9.4% | 2.1 | -8.6% | -5.5%
COc1ccc(-n2cccc2C=O)cc1 | -14.7% | -6.2% | -8.2% | 2.5 | 19.6% | 1.0%
N#Cc1nc(NCC(F)F)c2ncn(-c3cc(F)cc(F)c3)c2n1 | -9.6% | · | · | · | · | ·
Cc1ccc(C(=O)/C=C\C(=O)c2ccc(C)cc2)cc1 | -19.0% | -10.0% | 6.7µM* | -16.2 | -5.3% | 1.0%
CCCN1Cc2cccc(C(=O)Nc3ccc4c(c3)OCO4)c2C1=O | -13.6% | ? | -1.6% | -1.6 | -6.4% | -3.9%
CCCc1nnc(NC(=O)CCCN2C(=O)c3ccccc3C2=O)s1 | -24.0%[11.4 µM] | 9.6% | 26.7µM* | -19.8 | -0.6% | -19.7%
Cc1ccc(S(=O)(=O)c2nnn(CC(=O)Nc3ccccc3C)c2N)cc1C | -15.8% | -17.0% | · | · | 18.7% | -1.6%
O=C(CCSc1ccccc1)Nc1ccc(S(=O)(=O)N2CCOCC2)cc1 | -23.8% | 56.2µM* | -12.9% | 0.0 | 49.4% | -11.5%
O=C(Nc1ccc(Nc2ccccc2)cc1)c1ccc(Br)o1 | 39.8µM* | 22.4µM* | -8.2% | -1.3 | ? | -8.5%
COc1ccc(C(=O)NCC(=O)OCC(=O)N(C)c2ccccc2)cc1 | -1.7% | -9.7% | -5.4% | 6.5 | 19.5% | 4.3%
c1ccc(-c2cn3nc(-c4ccccc4)c(-c4ccccc4)nc3n2)cc1 | 72.8% | 99.1% | 26.7µM* | · | 189.2% | ?
CCOC(=O)C1=C(COC(=O)CCC(=O)c2ccc(C)cc2)NC(=O)NC1C (centres undefined) | -6.7% | 4.2% | -1.7% | -17.2 | 32.4% | 1.2%
Oc1ccc(Cl)cc1CNCC1CCCO1 (centres undefined) | 3.16µM* | 50.1µM* | -5.5% | 0.0 | ? | -5.9%
CC(C)Cn1c(-c2ccccc2Cl)nc2ccccc21 | 0.0% | 3.6% | · | · | 40.7% | -6.9%
Cc1cccc(C)c1NC(=O)Cn1cc(S(=O)(=O)Cc2ccc(F)cc2)c2ccccc21 | ? | ? | · | · | -17.1% | ?
O=C(CSc1nc2ccsc2c(=O)n1CC1CCC(C(=O)O)CC1)c1ccc(Cl)cc1 (centres undefined) | 79.4µM* | · | -14.6% | 11.1 | -19.1% | -4.8%
COc1ccc(CCNCc2ccc(OCc3ccccc3)cc2)cc1 | -6.2% | 1.9% | -3.0% | 9.7 | 12.2% | -2.8%
CCN(CC)S(=O)(=O)c1ccc(/C(O)=C(\C#N)c2nc3ccccc3n2C)cc1 | -12.0% | 0.2% | -10.4% | · | 18.9% | 4.6%
Cc1cc(NC(=O)COC(=O)C2CC(=O)N(c3ccc(Cl)cc3)C2)no1 (centres undefined) | -11.7% | -19.5% | -4.5% | -1.1 | 10.6% | -4.9%
CN(C)/C=N/c1nc2nccc(-c3ccc(Cl)cc3)n2n1 | -4.2% | -9.7% | 2.4% | 3.2 | 44.5% | -29.4%
